In PubChem BioAssay:
Calls of active or inactive are those of the source.

How the values were obtained:
[1] = biological target: Albumin (Bos taurus) (UniProt P02769); assay: bovine serum albumin binders on microarray, profiling panel, artefact control for SMM control protein annotation, biochemical, small-molecule microarray, Alexa647 label, 635/667 nm fluorescence (AID 1118); conditions: BSA-A647 binding, fluorescence 635 nm, higher = more signal;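 further: score merges 667 nm emission intensity and signal-to-noise per printed compound spot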
Sequence of Albumin (Bos taurus) (P02769 whole entry, looked up): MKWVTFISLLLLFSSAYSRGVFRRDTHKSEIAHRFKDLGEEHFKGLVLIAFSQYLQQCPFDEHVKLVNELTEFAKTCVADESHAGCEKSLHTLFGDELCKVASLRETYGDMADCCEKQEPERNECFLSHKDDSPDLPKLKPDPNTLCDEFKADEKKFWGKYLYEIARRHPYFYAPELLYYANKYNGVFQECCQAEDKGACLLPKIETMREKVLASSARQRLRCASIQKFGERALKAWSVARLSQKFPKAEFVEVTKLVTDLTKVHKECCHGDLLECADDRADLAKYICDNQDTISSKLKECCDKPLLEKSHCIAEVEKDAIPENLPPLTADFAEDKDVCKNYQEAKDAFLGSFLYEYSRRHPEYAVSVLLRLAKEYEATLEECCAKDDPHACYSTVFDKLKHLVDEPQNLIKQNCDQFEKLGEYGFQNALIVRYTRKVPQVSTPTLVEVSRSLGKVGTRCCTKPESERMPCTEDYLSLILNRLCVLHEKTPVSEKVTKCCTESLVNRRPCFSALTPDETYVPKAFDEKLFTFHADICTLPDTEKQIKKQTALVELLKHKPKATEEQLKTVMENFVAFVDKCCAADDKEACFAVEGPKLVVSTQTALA

[2] = small-molecule microarray binders of probe aXIP, primary screen, biochemical, NeuroSMM set, 635/667 nm fluorescence (AID 1119); conditions: higher = more signal, called active from +8 up or from −8 down;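 further: probe is the protein aXip251-270 applied at 1 µg/mL to compound-printed slides; binding of probe to printed compounds measured as 667 nm fluorescence plus signal to noise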
[3] = small-molecule binders of probe aNOTCH3, primary screen, biochemical, small-molecule microarray, 635/667 nm fluorescence (AID 1120); conditions: higher = more signal;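 further: probe is a biotin-tagged antibody raised against NOTCH3 rather than NOTCH3 protein; score merges spot fluorescence near 667 nm with spot signal to noise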
[4] = small-molecule binders of probe aNOTCH2, primary screen, biochemical, small-molecule microarray, 635/667 nm fluorescence (AID 1121); conditions: higher = more signal;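 further: score merges feature fluorescence read at 667 nm with its signal to noise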
[5] = biological target: Carbonic anhydrase 2 (Homo sapiens) (UniProt P00918); assay: CAII small-molecule binders, profiling panel, biochemical, small-molecule microarray, Alexa647-labelled CAII (AID 1122); conditions: CAII-A647 binding fluorescence, higher = more signal
[6] = COS7 lysate on small-molecule microarray, probe aHis, 635 nm (AID 1123); conditions: COS7 cell lysate, fluorescence, higher = more signal;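 further: z-score combines 667nm fluorescence intensity with signal-to-noise per printed compound spot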
[7] = compound binding in COS7 lysate, probe aLAP1, primary screen, cell lysate, small-molecule microarray (AID 1124); conditions: probe aLAP1, fluorescence, higher = more signal;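 further: lysate comes from COS7 cells expressing LAP1 and is applied at 0.3 µg/mL; score merges spot fluorescence near 667 nm with signal-to-noise over triplicate slides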
[8] = system: Sam68 (KHDRBS1); assay: Sam68 small-molecule binders, primary screen, biochemical, small-molecule microarray, 635 nm fluorescence (AID 1125); conditions: small-molecule microarray binding, higher = more signal;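 further: score merges 667 nm channel intensity with signal to noise over triplicate slides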
[9] = system: Chordin-like protein 2 (CHRDL2); assay: CHRDL2 small-molecule binders, primary screen, biochemical, small-molecule microarray, 635 nm fluorescence (AID 1126); conditions: small-molecule microarray binding, fluorescence 635 nm; higher = more signal;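 further: printed compound slides probed with Chrdl2 protein at 4 µg/mL for 1 h at 4 C; score merges 667 nm emission intensity with signal to noise over three replicate slides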
[10] = biological target: Concanavalin-A (Canavalia ensiformis) (UniProt P02866); assay: ConA small-molecule binders, primary screen, artefact control for SMM control protein annotation, biochemical, small-molecule microarray, Alexa647 label, 635 nm (AID 1127); conditions: ConA-A647 binding fluorescence, higher = more signal;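 further: z combines 667 nm emission intensity with signal-to-noise across three replicate slides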
Sequence of Concanavalin-A (Canavalia ensiformis) (P02866 whole entry, looked up): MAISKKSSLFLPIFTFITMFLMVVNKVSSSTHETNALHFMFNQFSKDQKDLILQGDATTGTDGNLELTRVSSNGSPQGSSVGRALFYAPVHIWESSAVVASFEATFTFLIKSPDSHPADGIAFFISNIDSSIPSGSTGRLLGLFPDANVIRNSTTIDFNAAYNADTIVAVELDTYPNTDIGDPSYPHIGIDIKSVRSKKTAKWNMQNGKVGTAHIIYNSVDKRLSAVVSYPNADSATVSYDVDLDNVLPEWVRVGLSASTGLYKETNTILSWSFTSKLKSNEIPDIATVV

| Structure (SMILES) | composite z-score [1] | composite Z-score [2] | composite z-score [3] | composite z-score [4] | composite z-score [5] | composite z-score [6] | composite z-score [7] | composite z-score [8] | composite z-score [9] | composite z-score [10] |
| --- | --- | --- | --- | --- | --- | --- | --- | --- | --- | --- |
| C=CCOC(=O)[C@H]1[C@@H]2C(=O)O[C@@H](c3ccccc3)[C@@H](c3ccccc3)N2[C@@H](c2ccc(OCCOC(=O)[C@H]3C[C@H]4C(=O)NCC(=O)N4[C@H]3c3ccc(O)cc3)cc2)[C@]12C(=O)Nc1ccc(I)cc12 | 0.163 | -0.0149 (inactive) | -0.0647 | -0.104 | 0.0742 | 0.737 | 0.0174 | 0.503 | 0.677 | 1.13 |
| CN1C(=O)C2C=CC(C(O)c3ccc(-c4ccccc4)s3)N(Nc3ccccc3)C2C1=O (stereo not given) | 0.945 | 0.498 (inactive) | 0.403 | 0.135 | 0.714 | 1.94 | 0.32 | 1.24 | -0.121 | 1.15 |
| CCOC(=O)C1=CC[C@@H](c2ccccc2)N(S(=O)(=O)c2ccc(C)cc2)[C@H]1C#N | 0.721 | 0.718 (inactive) | 0.213 | 0.0362 | 0.76 | 1.67 | 0.254 | 1.2 | -0.232 | 1.15 |
| CC(C)C(=C=CC[C@@H](O)c1ccccc1OCCO)C[C@@H](O)c1cc(Cl)cc(Cl)c1O | 0.77 | -0.235 (inactive) | 0.156 | -0.147 | 0.68 | 1.76 | 0.632 | 1.26 | 0.784 | 0.612 |
| COc1ccc(NN2C(C(O)c3cc(C(F)(F)F)cc(C(F)(F)F)c3)C=CC3C(=O)N(C4CCCCC4)C(=O)C32)cc1 (stereo not given) | 0.771 | -0.0097 (inactive) | 1.02 | 0.659 | 0.589 | 1.5 | 0.219 | 1.07 | 0.0186 | 1.04 |
| CCC[C@@H]1C=C(C(=O)OCC)[C@H](c2ccccc2)N1S(=O)(=O)c1ccc(C)cc1 | 0.854 | 0.142 (inactive) | 0.341 | 0.273 | 0.214 | -0.0844 | 1.29 | 1.3 | 0.0538 | 1.11 |
| CCOC(=O)C1=CC[C@@H](c2ccccc2)N(S(=O)(=O)C[Si](C)(C)C)[C@H]1c1ccccc1 | 0.873 | -0.17 (inactive) | 0.138 | -0.0079 | 0.605 | 1.27 | -0.203 | 1.34 | 0.302 | 1.02 |
| C=CCOC(=O)[C@@H]1[C@H]2C(=O)O[C@H](c3ccccc3)[C@H](c3ccccc3)N2[C@H](c2ccc(OCCOC(=O)[C@H]3C[C@H]4C(=O)NCC(=O)N4[C@H]3c3ccc(O)cc3)cc2)[C@@]12C(=O)Nc1ccc(I)cc12 | -1.07 | 0.683 (inactive) | -0.0711 | -0.117 | 0.323 | 1.94 | -0.159 | 1.29 | 0.826 | 1.16 |
| CC(C)(C)N1CC=CC23O[C@@H]4/C=C\CCCOC(=O)C4[C@H]2C(=O)N(CCCCCCO)[C@@H]3C1=O (stereo not given in full) | 0.708 | -0.617 (inactive) | -0.284 | -0.117 | 0.938 | 0.185 | 0.495 | -1.35 | -1.25 | -1.42 |
| COCCOC(=O)N1C(=O)[C@@]2(c3cc(C#Cc4ccc(OC)cc4)ccc31)[C@H](c1ccc(OCCO)cc1)N1[C@H](c3ccccc3)[C@H](c3ccccc3)OC(=O)[C@H]1[C@@H]2C(=O)N1CCCCCCC1 | 0.807 | 1.44 (inactive) | 1.29 | 0.177 | 0.4 | 2.92 | 1.23 | 1.25 | 1.31 | 0.927 |
| COc1ccccc1CN1C(=O)c2ccccc2[C@@H](C(=O)NCCCN(C)C)[C@@H]1c1ccc(CO)cc1 | 0.303 | 0.0241 (inactive) | -0.2 | -0.152 | 0.733 | -0.171 | 0.323 | -2.03 | 0.288 | 0.343 |
| COC(=O)c1ccc([C@H](NC(=O)c2ccccc2)[C@]2(C)C[C@H]2C2CCCCC2)cc1 | 0.543 | 0.293 (inactive) | 0.237 | -0.0282 | 0.158 | 1.89 | 0.416 | 0.715 | -0.941 | 0.551 |
| COc1ccc(CCNC(=O)[C@@H]2c3ccccc3C(=O)N(CC34CC5CC(CC(C5)C3)C4)[C@H]2c2ccc(CO)cc2)cc1 | 0.764 | -0.422 (inactive) | 0.0206 | -0.132 | 0.539 | 1.7 | -0.0344 | 1.22 | 0.23 | 1.11 |
| Cc1ccc(S[C@]2(C(=O)NCC(F)(F)F)CC(=O)N(C3CCCCC3)[C@@H]2c2ccc(CO)cc2)cc1 | 0.344 | 0.399 (inactive) | -0.161 | -0.11 | 0.702 | 2 | 0.298 | 0.626 | -0.339 | -0.123 |
| NC(=O)N1C(=O)C2C(C1=O)C1C=C(CCCO)C2C(c2ccc(CN3CCCC3)cc2)N1Cc1cccc(OC(F)(F)F)c1 (stereo not given) | 0.0639 | 0.463 (inactive) | 0.0142 | -0.0148 | 0.203 | 0.904 | 0.0715 | 0.64 | 0.681 | -0.171 |
| CC(C)C[C@@H]1NC(=O)[C@@H]2C[C@H](C(=O)O)[C@H](c3ccc(O)cc3)N2C1=O | -1.01 | 0.102 (inactive) | 0.0488 | -0.106 | 0.558 | 0.68 | 0.186 | 1.31 | 1.15 | 1.21 |
| COCCOC(=O)N1C(=O)[C@@]2(c3cc(C#CC4=CCCCC4)ccc31)[C@H](c1ccccc1OCCO)N1[C@H](c3ccccc3)[C@H](c3ccccc3)OC(=O)[C@H]1[C@@H]2C(N)=O | -0.0123 | -0.463 (inactive) | 0.0174 | -0.0728 | 0.265 | 1.14 | 0.561 | 1.28 | 0.492 | 1.13 |

| Structure (SMILES) | composite z-score [1] | composite Z-score [2] | composite z-score [3] | composite z-score [4] | composite z-score [5] | composite z-score [6] | composite z-score [7] | composite z-score [8] | composite z-score [9] | composite z-score [10] |
| --- | --- | --- | --- | --- | --- | --- | --- | --- | --- | --- |
| [N-]=[N+]=Nc1ccccc1[C@@H]1OC(c2ccc(OCCCO)cc2)=N[C@]1(Cc1ccccc1)C(N)=O | 0.503 | -0.0189 (inactive) | 0.0694 | -0.0149 | 0.724 | 1.07 | -0.247 | 0.495 | -0.178 | 0.0171 |
| NCCCC[C@@H]1NC(=O)[C@H]2C[C@@H](C(=O)NCc3ccc(F)cc3)[C@@H](c3cccc(OCCO)c3)N2C1=O | -0.364 | 0.125 (inactive) | 0.156 | -0.0995 | 0.549 | 1.46 | 0.251 | 1.3 | 1.47 | 0.701 |
| COc1ccccc1CN1C(=O)c2ccccc2[C@](Cc2ccccc2I)(C(=O)NCCCN(C)C)[C@@H]1c1ccc(CO)cc1 | 0.0893 | -0.105 (inactive) | -0.243 | -0.181 | 0.475 | 1.86 | 2.08 | 1.3 | 0.176 | 1.11 |
| C=C(COC)/C(=C/C[C@H](OC(=O)c1ccncc1)c1cccc(OCCO)c1)c1cnc2ccccc2c1 | 0.671 | 1.56 (inactive) | 0.279 | -0.0681 | 0.855 | 1.21 | 0.444 | 1.3 | 1.23 | 1.09 |
| C=C(COC)C(=O)CC[C@@H](OC(=O)c1cccnc1)c1cccc(OCCO)c1 | 0.0464 | -0.239 (inactive) | 0.158 | -0.107 | 0.75 | 0.148 | -0.292 | 0.804 | 0.423 | -0.095 |
| COCCOC(=O)N1C(=O)[C@@]2(c3cc(C#CC4(O)CCCCCC4)ccc31)[C@H](c1ccc(OCCO)cc1)N1[C@H](c3ccccc3)[C@H](c3ccccc3)OC(=O)[C@H]1[C@@H]2C(N)=O | 0.119 | 0.189 (inactive) | 0.0876 | -0.0907 | 0.3 | 0.615 | 0.519 | 1.3 | 0.986 | 1.17 |
| C=C(/C(=C/C[C@@H](OC(C)=O)c1ccccc1OCCO)c1cc(C(=O)OC)ccc1OC)C(C)C | 0.344 | 0.231 (inactive) | 0.217 | -0.0548 | 0.697 | 0.335 | -0.394 | 0.373 | -0.134 | 1.02 |
| CN(C)CCCC[C@@H]1NC(=O)[C@H]2C[C@@H](C(=O)O)[C@@H](c3cccc(OCCO)c3)N2C1=O | -0.468 | 0.666 (inactive) | 0.601 | 0.124 | 0.816 | 0.699 | 0.0206 | 0.524 | 0.941 | 0.931 |
| CCCCC(O)C1C=CC2C(=O)NC(=O)C2N1Nc1ccc(Cl)cc1Cl (stereo not given) | 0.891 | 0.593 (inactive) | 0.23 | 0.0264 | 0.253 | 2.54 | 0.0614 | 0.0434 | -0.452 | 0.255 |
| Cc1ccc(F)cc1S(=O)(=O)N[C@@H]1CCN(Cc2ccc3[nH]ccc3c2)C1 | -0.213 | 0.688 (inactive) | 0.128 | -0.176 | 0.713 | 0.95 | -0.126 | 0.605 | 0.651 | 0.463 |
| Cc1ccc(S(=O)(=O)N2[C@@H](c3ccccc3)C(C(=O)O)=CC[C@H]2c2ccc(C#N)cc2)cc1 | 1.04 | 0.661 (inactive) | -0.0647 | 0.0167 | 0.802 | 3.18 | 1.04 | 1.21 | -0.425 | 0.805 |
| COC(=O)[C@@]1(Cc2ccc(F)cc2)[C@H]2c3cc(C(=O)N(C)C)n(CCO)c3C[C@H]2CN1C(=O)c1ccccc1 | 1.13 | -0.551 (inactive) | -0.0448 | 0.0746 | 0.861 | 1.97 | 1.21 | -0.206 | -0.437 | -0.0249 |
| O=C1N(CCS(=O)(=O)c2ccccc2)c2ccccc2[C@@H]2OC(c3ccc(OCCCO)cc3)=N[C@]12CCS(=O)(=O)c1ccccc1 | 0.929 | 0.759 (inactive) | 0.0496 | 0.0684 | 0.503 | 2.8 | 1.21 | 1.29 | 1.1 | 1.15 |
| Cc1ccc(F)cc1S(=O)(=O)N[C@@H]1CCN(Cc2ccc3c(c2)OCO3)C1 | 0.167 | -0.0662 (inactive) | -0.129 | -0.147 | 0.0085 | -0.702 | 0.0521 | -0.148 | 0.0213 | -0.319 |
| CC(C)(C)OC(=O)CC[C@]1(C(N)=O)N=C(c2ccc(OCCCO)cc2)O[C@H]1c1ccccc1CN=[N+]=[N-] | 0.712 | 0.523 (inactive) | 0.761 | 0.234 | 0.981 | 3.63 | 0.666 | 1.33 | -0.894 | 0.831 |
| C[N+](C)(C)CCCC[C@@H]1NC(=O)[C@H]2C[C@@H](C(=O)NCCCCCNC(=O)CS)[C@@H](c3ccc(O)cc3)N2C1=O | 0.896 | 0.325 (inactive) | -0.154 | -0.158 | 0.678 | 1.45 | 0.361 | 0.616 | 0.268 | 0.997 |
